Results published in PubChem BioAssay (NCI).
This is part of a sample that, as a whole, favours compounds with a hit. Of some 83,000 tested, about 20% had one in any assay.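 Percent growth is the endpoint: 0 to 100 indicates growth inhibition (40 means 60% inhibition), 0 means no net growth, and negative values indicate cell death.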 Activity calls are given as the source filed them. The calls were made as follows: active = growth percent below 10; inactive = the rest.

What was measured:
Assay in all cases: NCI-60 one-dose screen, 48 h (100 = growth as untreated, 0 = no growth, -100 = all killed)
Conditions in all cases: 10 µM unless noted
[1] = test system: DU-145 prostate
[2] = test system: K-562 leukemia
[3] = test system: MDA-MB-231 breast
[4] = test system: RXF 393 renal
[5] = test system: SF-268 CNS
[6] = test system: SF-539 CNS
[7] = test system: UACC-257 melanoma
[8] = test system: M14 melanoma
[9] = test system: HCT-15 colon
[10] = test system: HT29 colon
[11] = test system: SNB-75 CNS
[12] = test system: SNB-19 CNS
[13] = test system: U251 CNS
[14] = test system: PC-3 prostate
[15] = test system: SK-MEL-5 melanoma
[16] = test system: UACC-62 melanoma
[17] = test system: LOX IMVI melanoma
[18] = test system: SK-MEL-28 melanoma
[19] = test system: MALME-3M melanoma
[20] = test system: SF-295 CNS

Measured: growth

COc1cc(OC)cc(-c2n/c(=C\c3c(O)[nH]c4ccc(Cl)cc34)cc3c2=Nc2ccccc2-3)c1
inactive: [1] 18.4% | [2] 28% | [3] 64.5% | [4] 76.8% | [5] 52.8% | [6] 104% | [7] 108% | [8] 86% | [9] 84.2% | [10] 15.6% | [11] 93.7% | [12] 79.5% | [13] 17.6% | [14] 69.3% | [15] 92.9% | [16] 104% | [17] 18.8% | [18] 109%

CC1(C)C2CCC(O)(C(=O)O)C1C2 (stereo not given)
inactive: [2] 108% | [19] 109% | [3] 98.9% | [4] 136% | [5] 112% | [20] 103% | [6] 103% | [7] 124% | [8] 105% | [9] 114% | [10] 110% | [11] 83.4% | [12] 102% | [13] 113% | [14] 94.9% | [15] 107% | [16] 91% | [17] 110% | [18] 102%

CCN(CC)CCNc1c(C)cc(CO)c(Cl)c1C
inactive: [1] 120% | [2] 115% | [3] 104% | [4] 119% | [20] 104% | [6] 103% | [7] 96.7% | [8] 110% | [9] 106% | [10] 97% | [11] 90.2% | [12] 92.8% | [13] 105% | [14] 97.9% | [15] 106% | [16] 102% | [17] 98.8% | [18] 104%
